# Test results published in PubChem BioAssay AID493210 (National Center for Advancing Translational Sciences (NCATS), 2011).
# Some of the results follow. The source made the active and inactive calls. Calls come from the whole dose curve.
# Biological target: Aldehyde dehydrogenase 1A1 (Homo sapiens) (UniProt P00352)
# Assay: Inhibitors of Aldehyde Dehydrogenase 1 (ALDH1A1): Followup Confirmation and Counterscreen
# Settings: purified ALDH1A1, NADH fluorescence, propionaldehyde/NAD+
# Description: Aldehyde dehydrogenase 1 (ALDH1A1) catalyzes the NAD+ dependent oxidation of a variety of endogenous and exogenous aldehydes to the corresponding carboxylic acids. The enzyme is the critical step in the metabolic activation of retinoic acid, which plays essential roles as nuclear receptor ligand. […] See [1] through for more information on ALDH1A1. Inhibition of ALDH1A1 activity was screened by utilizing propionaldehyde as an electron donor and NAD+ as an electron acceptor/cofactor. An increase in the fluorescence intensity due to conversion of NAD+ to NADH was used to measure the enzyme activity. See [5] for screening methodology used. References: [1] Manzer R, Qamar L, Estey T, Pappa A, Petersen DR, Vasiliou V. Molecular cloning and baculovirus expression of the rabbit corneal aldehyde dehydrogenase (ALDH1A1) cDNA. DNA Cell Biol. 2003 May;22(5):329-38. Collard F, Vertommen D, Fortpied J, Duester G, Van Schaftingen E. Identification of 3-deoxyglucosone dehydrogenase as aldehyde dehydrogenase 1A1 (retinaldehyde dehydrogenase 1). Biochimie. 2007 Mar;89(3):369-73. Ziouzenkova O, Orasanu G, Sharlach M, Akiyama TE, Berger JP, Viereck J, Hamilton JA, Tang G, Dolnikowski GG, Vogel S, Duester G, Plutzky J. Retinaldehyde represses adipogenesis and diet-induced obesity. Nat Med. 2007 Jun;13(6):695-702. Molotkov A, Duester G. Genetic evidence that retinaldehyde dehydrogenase Raldh1 (Aldh1a1) functions downstream of alcohol dehydrogenase Adh1 in metabolism of retinol to retinoic acid. J Biol Chem. 2003 Sep 19;278(38):36085-90. […] Quantitative high-throughput screening: a titration-based approach that efficiently identifies biological activities in large chemical libraries. […]
# Buffer: 100 mM Hepes pH 7.5, 0.01% Tween 20. […] The plates were immediately transferred to and read twice on ViewLux High-throughput CCD imager (Perkin-Elmer) 20 minutes apart using 360 nm excitation and 450 nm emission fluorescence protocol. The fluorescence intensity difference between the second and the first time points was used to compute reaction progress.
# Aldehyde dehydrogenase 1A1 (Homo sapiens), sequence (P00352 whole entry, looked up): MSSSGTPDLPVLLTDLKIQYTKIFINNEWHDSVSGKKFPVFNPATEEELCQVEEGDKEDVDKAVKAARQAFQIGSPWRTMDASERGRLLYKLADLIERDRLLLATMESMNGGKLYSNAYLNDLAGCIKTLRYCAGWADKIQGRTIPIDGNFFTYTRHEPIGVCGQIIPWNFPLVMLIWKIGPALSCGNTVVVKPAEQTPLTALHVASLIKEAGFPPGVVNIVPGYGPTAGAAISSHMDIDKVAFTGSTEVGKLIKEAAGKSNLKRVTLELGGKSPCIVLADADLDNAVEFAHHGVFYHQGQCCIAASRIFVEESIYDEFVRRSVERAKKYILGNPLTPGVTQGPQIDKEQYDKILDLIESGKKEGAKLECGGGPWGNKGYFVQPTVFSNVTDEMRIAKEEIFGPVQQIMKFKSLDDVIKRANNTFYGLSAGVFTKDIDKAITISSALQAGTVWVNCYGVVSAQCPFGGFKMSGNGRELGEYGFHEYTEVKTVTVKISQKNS
row,Structure (SMILES),Potency
1,O=C(CN(Cc1ccccc1)C(=O)c1ccc2c(c1)OCCO2)NCc1ccc2c(c1)OCO2,398 nM (active)
2,CC1CCCN(C(=O)c2ccc3c(c2)C(=O)N(CCC2=CCCCC2)C3=O)C1 (stereo not drawn),1260 nM (active)
3,Cc1cccc2c1N(CC(=O)OC(C)C)C(=O)C2=O,22.4 nM (active)
